Assay results from PubChem BioAssay.

assay: MRP1 drug-resistance reversers in H69AR cells – cell-based, doxorubicin co-treatment, pilot screen (AID 601); conditions: H69AR cells + 2 uM doxorubicin, CellTiter-Glo, 72 h; measured here: viability with 2 uM doxorubicin; at 10 µM; stronger effect = lower value

Structure (SMILES)	viability
COC(=O)c1cc(-c2c(C)nn(-c3ccccc3)c2C)n[nH]1	104%
CCN(CC)CCNC(=O)C1CCN(S(=O)(=O)N2CCCCC2)CC1	94.6%
COc1ccc(-c2noc(CCC(=O)Nc3nc4ccccc4s3)n2)cc1	91.1%
Nc1nc(SCCOc2ccccc2)n[nH]1	90.8%
COc1cc(OC)cc(-c2nc(N)n[nH]2)c1	97.3%
O=c1ccn(Cc2ccccc2Cl)cc1	78.4%
O=C(NC12CC3CC(CC(C3)C1)C2)N1CCN(C(=O)C2CCCO2)CC1 (centres undefined)	84.4%
O=C(C1CC2CCC1C2)N1CCN(Cc2ccc3c(c2)OCO3)CC1 (centres undefined)	85.3%
O=C(O)c1cccn2c(=O)c3ccccc3nc12	91.4%
COc1cc2c(cc1NCc1ccccn1)oc1ccccc12	94.1%
CCCCCCn1c(CN2CCN(Cc3ccccc3)CC2)nc2c1c(=O)n(C)c(=O)n2C	32.1%
Cc1cccc2cc(C(c3nnnn3C(C)(C)C)N3CCN(C(=O)c4ccco4)CC3)c(=O)[nH]c12 (centres undefined)	83%
Cc1ccc(Cn2ccc(NC(=O)c3noc4c3CCCC4)n2)cc1	88.6%
CCOC(=O)CC(=O)c1cc(OC)c(OC)c(OC)c1	95.6%
CCOc1ccc(C2/C(=C(/O)c3ccccc3)C(=O)C(=O)N2CCCN(C)C)cc1OC (centres undefined)	92.9%
Cn1c(=O)c(=O)n(C)c2cc(S(=O)(=O)N3CCN(c4cccc(C(F)(F)F)c4)CC3)ccc21	94.3%
CN(c1ccccc1C(=O)N1CCN(c2cccc(Cl)c2)CC1)S(C)(=O)=O	94.5%
CCCn1nc(CC(=O)O)c2ccccc2c1=O	94.7%
COc1cccc(Nc2nc(=O)[nH]nc2C)c1	76.4%
